Growth data for 38 molecules are collected here from PubChem BioAssay (NCI).

About 83,000 compounds went through this panel and 20% of them were active in at least one assay; those are over-represented in the sample as a whole.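 How to read the values: 0–100, growth inhibition (40 = 60% inhibited); 0, no net growth; -100 to 0, cell death (-40 = 40% of starting cells died; -100 = all dead).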 Unmarked numbers belong to inactive results. Activity calls are given as the source filed them. The calls were made as follows: active = growth percent below 10; inactive = the rest.

The test has as its system OVCAR-4 ovarian. In words: NCI-60 one-dose screen, 48 h (100 = growth as untreated, 0 = no growth, -100 = all killed). To be noted: 10 µM.
Turning to `COc1ccc(-c2cc3c(nn2)-c2ccccc2C3=O)cc1`, the growth was -26.1% (active).
With `CCCCC(=O)c1ccc(OC)cc1`, the growth is 116%.
The same measure for `N=c1c(C(=O)OCc2ccccc2)ncc(CCl)n1O`: 91.3%; for `CCOC(=O)c1ccc(Nc2sc(C(=O)c3cccc([N+](=O)[O-])c3)c(N)c2C#N)cc1`: 33.1%.
The value for `COC(=O)c1ccccc1N(C)C` was 101%.
The value for `CC1(C(=O)O)NC(C(=O)O)Cc2c1[nH]c1ccccc21` (stereo not drawn) was 105%; that for `NCCC(=O)c1ccc(Cl)cc1` was 110%.
Take `CC(=O)/C(Cc1ccccc1)=N/O`: the growth is 92%.
For the molecule `Cc1cccc(CO)c1`, the growth is 103%.
Turning to `CC1(C)/C(=C\CO)C2CCC1C2` (stereo not drawn), the growth was 111%.
The value for `CC1C(=O)c2ccccc2CC1C(=O)O` (stereo not drawn) was 108%; that for `CC12CC3CC1C(C(=O)O2)C3C(=O)O` (stereo not drawn) was 111%; that for `CC(C)CCOC(=O)c1ccccc1` was 107%.
Take `O=C1C[C@H](c2ccccc2)[C@H](c2ccccc2)C1`: the growth was 105%.
Regarding `O=c1cc(-c2ccccc2)oc2c1ccc1ccccc12`, the growth is 93.6%.
As for `O=C(CCl)N1CCN(C/C=C/c2ccccc2)CC1`, the growth is 81.6%.
With `COC(=O)c1cccnc1`, the growth was 110%.
With `CC(=O)NCc1cc(C)c(C)cc1C`, the growth was 106%.
Turning to `C#CCSc1nnnn1-c1ccc(Br)c(C)c1`, the growth is 80.8%.
`C=CCNC(=O)c1ccc(OC)cc1`: the growth is 134%.
Regarding `O=C1Cc2ccccc2C(=O)O1`, the growth was 112%.
As to `Cc1ccccc1C1N=C2Oc3ccccc3C=C2C(=O)N1` (stereo not drawn), the growth was 74.5%.
As for `C/C(=C\c1cc(Cl)ccc1OCC(=O)O)[N+](=O)[O-]`, the growth is 111%.
As for `Cc1cc(Cc2cc(C)c(N)cc2N)c(N)cc1N`, the growth is 111%.
Turning to `CC1Cc2ccccc2O1` (stereo not drawn), the growth is 119%.
For the molecule `Cc1cc(C)cc(NCCC#N)c1`, the growth is 102%.
`OCC(O)C(O)C(O)C(O)/C=N/O` (stereo not drawn): the growth was 104%.
For the molecule `O=c1cc(-c2ccccc2)[nH]c(=S)[nH]1`, the growth is 110%.
On to `Nc1nc(N)c(N=Nc2ccc(C(=O)O)cc2)c(N)n1`, for which the growth is 105%.
Turning to `c1ccc(CN2COc3c(ccc4c3OCN(Cc3ccccc3)C4)C2)cc1`, the growth was 26.3%.
For the molecule `CCOC(=O)C1=C(Nc2ccc(Br)cc2)C(=O)N(CC)C1`, the growth is 93.7%.
Take `CC(C)=CC(=O)OC(=O)C=C(C)C`: the growth was 119%.
Consider `O=C(O)C(c1ccccc1)C(O)c1ccccc1` (stereo not drawn), for which the growth is 120%.
For `O=C(CN1CCNCC1)N1CCOCC1`, the growth was 110%.
Regarding `Nc1ccc(N)c([N+](=O)[O-])c1`, the growth was 112%.
On to `CCOC(=O)c1coc(C(=O)OCC)c1C(=O)OCC`, for which the growth is 119%.
Turning to `COC(=O)/C=C/C(=O)NC(N)=O`, the growth is 98.5%.
Regarding `O=[N+]([O-])c1ccc(N=Nc2ccccc2)cc1`, the growth was 107%.
